Source: PubChem BioAssay AID588492 (Sanford-Burnham Center for Chemical Genomics, 2011)
Hit rate of the full screen: of about 360,000 compounds, about 2,300 (0.64%) were called active.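 Rule for the calls: active = compounds giving at least 50% protection of heart cells from peroxide-induced death in the single-dose screen, raw or plate-pattern-corrected value; inactive = the rest.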 Many of the other results were omitted from the sample, so actives are more common in it than they were.

test: cardioprotection against H2O2-induced cell death, primary screen, uHTS, H9c2 cells, ATPLite luminescence (AID 588492); settings: H9c2 cardiomyocytes, H2O2 injury protection, 2 h, at 20 µM, active compounds read high;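 note: 0% = DMSO wells with peroxide and 100% = DMSO wells without peroxide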

| Compound | protection from H2O2 cell death |
| --- | --- |
| O=C(CNS(=O)(=O)c1ccc2c(c1)OCCCO2)N1CCN(c2ccc(F)cc2)CC1 | -3.7% (inactive) |
| CC(C)c1cc(N=O)cc(C(C)C)c1O | -7% (inactive) |
| CS(=O)(=O)N1CCc2nc(-c3ccccc3)sc2C1 | -1.4% (inactive) |
| Cc1nn(-c2ccccc2)c(C)c1/C=N/NC(=O)CSc1nc2ccccc2c(=O)n1-c1ccccc1 | 22.5% (inactive) |
| COc1ccc(-n2cc(-c3ccccc3)c3c(=S)nc[nH]c32)cc1 | 72.3% (active) |
| Cc1cc(-n2nc(C)cc2C)n2ncc(-c3ccccc3)c2n1 | 14.3% (inactive) |
| O=C(Nc1nnc([C@H]2C[C@H](O)[C@@H](CO)O2)s1)c1cccc(Cl)c1 | 3% (inactive) |
| CCNC(=O)C1(C)CCCN1C(=O)c1ccc(N(C)C)cc1 (configuration not stated) | 0.7% (inactive) |
| O=C(COC(=O)Cn1[nH]c(=O)c2ccccc2c1=O)Nc1c(Cl)cccc1C(F)(F)F | 88.6% (active) |
| COc1ccc(CC(=O)N/N=C(\C)c2ccccn2)cc1 | 89.5% (active) |
| COc1ccc(-c2nc3ccccc3n2CCC(C)C)cc1OC | 6.5% (inactive) |
| COC(=O)c1ccc(S(=O)(=O)NCc2ccccc2)n1C | -1.9% (inactive) |
| COCCNc1nc(-c2ccccc2)nc2c1oc1ccccc12 | 1.8% (inactive) |
| Cc1ccc(OCC(=O)Nc2ccc3oc(=O)ccc3c2)cc1C | 0.6% (inactive) |
| CCOC(=O)c1[nH]cnc1C(=O)NC1CCCCC1 | 5.2% (inactive) |
| Cc1ccc(S(=O)(=O)N2CCCCC2)cc1NC(=O)c1cccnc1 | 12% (inactive) |
| Cc1c(C)n2c(SCC(=O)NC3CCCC3)nnc2[nH]c1=O | 1.3% (inactive) |
| COc1ccc(C(=O)Nc2ccc(C(=O)NCC3CCCO3)cc2)c(OC)c1OC (configuration not stated) | 10.2% (inactive) |
| Cc1nn(C)c(C)c1S(=O)(=O)N1CCC(CO)(Cc2ccc(Cl)cc2)CC1 | -21.2% (inactive) |
| Cc1ccc(C(=O)N/C(=C/c2ccc(-c3cccc([N+](=O)[O-])c3)o2)C(=O)NCCCN(C)C)cc1 | -22.6% (inactive) |
| CN1CCN(c2ccc(CNS(=O)(=O)c3cccc(F)c3)cc2)CC1 | 7.1% (inactive) |
| O=C(CNC(=O)c1ccc(Cl)cc1Cl)NCC(=O)Nc1ccccc1N1CCOCC1 | -2.6% (inactive) |
| Cc1cccc(C)c1NC(=O)CNC(=O)c1ccc2c(c1)OCCO2 | 0.8% (inactive) |

| Compound | protection from H2O2 cell death |
| --- | --- |
| CC(C)(C)C(=O)Nc1cccc(-c2ccc[nH]2)n1 | 5.3% (inactive) |
| COC(=O)c1noc(C)c1-c1ccnn1C(=O)c1ccc(Cl)cc1 | 3.5% (inactive) |
| Cc1nc2c(OCc3ccc(Cl)cc3)cccn2c1N(C)Cc1cccs1 | -9.7% (inactive) |
| CC(C)=CCc1c(O)c(CC=C(C)C)c2occ(-c3ccc(O)cc3)c(=O)c2c1O | -14.3% (inactive) |
| COC(=O)c1ccc(Nc2ncnc3sccc23)cc1 | 5.6% (inactive) |
| Cc1ccc(S(=O)(=O)N(C)C)cc1NC(=O)CN1c2cccc3cccc(c23)S1(=O)=O | 3.5% (inactive) |
| CN(C)C(=O)c1cccc(-c2cnc3c(NC=O)cc(-c4ccc(F)cc4)cn23)c1 | 12.9% (inactive) |
| Cc1ccccc1NC(=O)COc1cccc2c1CCNC2=O | 70.7% (active) |
| COc1ccc2[nH]c(=O)c(CNc3ccc(C)c(C)c3)cc2c1 | 57.7% (active) |
| COc1cccc(N2CC(C(=O)NCc3n[nH]c(=O)c4ccccc34)CC2=O)c1 (configuration not stated) | 50.2% (active) |
| CC(C)CNC(=S)NNC(=O)c1ccccc1OC(F)F | -3.4% (inactive) |
| CN1CCNC(=O)C1CC(=O)N1CC=C(c2ccc(F)cc2)CC1 (configuration not stated) | -0.1% (inactive) |
| Cc1cc(C)c(CN2CCN(C(=O)Cn3ccc(NC(=O)OCc4ccccc4)nc3=O)CC2)c(C)c1 | -25% (inactive) |
| O=C(Oc1cccc(N2C(=O)C3C4c5ccccc5C(c5ccccc54)C3C2=O)c1)c1ccco1 (configuration not stated) | -6.6% (inactive) |
| CCSc1nc(-c2ccc(OC)cc2)cc(-c2ccc(OC)cc2)c1C#N | -1% (inactive) |
| O=C(COc1nsnc1N1CCOCC1)Nc1ccccc1Cl | 1.1% (inactive) |
| CC(NC(=O)c1ccco1)C(=O)Nc1nc(-c2ccccn2)cs1 (configuration not stated) | 10.4% (inactive) |
| Cc1nc(S(=O)(=O)c2ccc(Br)cc2)nc2c1CCC2 | -2.2% (inactive) |
| CCc1nc2ccc(C(=O)NCCNC(C)=O)cn2c1N(CC)Cc1cccc(Br)c1 | 4.8% (inactive) |
| CCOc1cc(NS(=O)(=O)c2ccc(OC)cc2)c(OCC)cc1NC(C)=O | -4% (inactive) |
| Cc1nc(C)c(-c2nnc(-c3cccc(S(=O)(=O)N(C)C)c3)o2)cc1C(=O)NN | -1.4% (inactive) |
| CCN(CC)C(=O)Cn1cc(S(=O)(=O)CC(=O)NCc2ccc3c(c2)OCO3)c2ccccc21 | 2.8% (inactive) |
| Oc1cc2c(cc1O)CN(C(=S)NCCc1ccc(Cl)cc1)CCC2 | 74.4% (active) |

| Compound | protection from H2O2 cell death |
| --- | --- |
| COc1ccc(-c2[nH]ncc2/C=N/NC(=O)c2cc(Br)ccc2O)c(OC)c1 | 3.5% (inactive) |
| CCCC(=O)Nc1ccc2c(c1)nc1n2CCSC1 | -7.4% (inactive) |
| O=c1[nH]cnc2c1c(-c1ccccc1)cn2-c1ccc(F)cc1 | -5.8% (inactive) |
| COc1ccc(S(=O)(=O)N2CCN(c3cnccn3)CC2)cc1 | -1.4% (inactive) |
| Cc1c(Cl)c([N+](=O)[O-])nn1Cc1ccc(C(=O)N/N=C\c2cc(Cl)ccc2O)o1 | 67.5% (active) |
| O=C(c1ccncc1)N1CCN(S(=O)(=O)c2cc(C(F)(F)F)cc(C(F)(F)F)c2)CC1 | -1.3% (inactive) |
| Cc1ccc2sc(NNC(=O)c3ccc4c(c3)OCCO4)nc2c1C | 81.8% (active) |
| Cc1cc(C)cc(NC(=O)Cn2cnc3c(nnn3Cc3ccc(F)cc3)c2=O)c1 | 0.7% (inactive) |
| CCC1(CC)NC(=O)N(CC(=O)OCC(=O)c2cc(C)c(C)cc2C)C1=O | 4.7% (inactive) |
| COc1cc(-c2nnc(NC(=O)C3=COCCO3)o2)cc(OC)c1OC | -5.7% (inactive) |
| Cc1ccccc1NC(=O)CSC1=NCCN1 | -2% (inactive) |
| Oc1c(C(c2ccccn2)N2CCOCC2)ccc2cccnc12 (configuration not stated) | 64.9% (active) |
| Cc1nc2c(-c3ccc(F)cc3)c(C)nn2c(C)c1CCC(=O)NCc1ccco1 | 2.6% (inactive) |
| CCN(CC)Cc1nc2sc(C)c(C)c2c(=O)[nH]1 | 12.4% (inactive) |
| O=C(Nc1nnc(-c2ccccc2)o1)c1cccc(S(=O)(=O)N2CCOCC2)c1 | 10.2% (inactive) |
| COc1ccc(-n2c(SCC(=O)OC(C)C)nnc2-c2ccccn2)cc1 | 4% (inactive) |
| COc1ccc(C(=O)COC(=O)c2ccc([N+](=O)[O-])s2)cc1OC | 61.6% (active) |
| O=C(CCN1CCCCC1)Nc1ccc(F)c(F)c1 | 0.6% (inactive) |
| O=C1OCCC1=COCCCCOC=C1CCOC1=O | 3% (inactive) |
| CCc1c(C)nc2ncnn2c1N1CCC(C(=O)NCc2ccc3c(c2)OCO3)CC1 | -1.5% (inactive) |
| C[C@H]1Cn2cnc(C(=O)N[C@H](C)c3ccccc3)c2C(=O)N1 | 7.3% (inactive) |
| O=C(CSCc1ccccc1Cl)NNC(=O)c1ccccc1 | 1.3% (inactive) |
| CC(Nc1ccccc1)c1cccnc1 (configuration not stated) | 4.3% (inactive) |

| Compound | protection from H2O2 cell death |
| --- | --- |
| C=CCn1c(Cn2nnc3ccccc32)nnc1SCC(=O)N/N=C/c1cc(Br)cc(OC)c1O | 9.5% (inactive) |
| O=C(CSc1cccc2cccnc12)N/N=C/c1cccnc1 | -2.6% (inactive) |
| CC1(C(=O)NCC2CCOCC2)Cc2c(-c3cccc(C(N)=O)c3)ccnc2O1 (configuration not stated) | 9.5% (inactive) |
| CCC(C)(C)NC(=O)C(c1ccccn1)N(C(=O)c1csnn1)c1ccccc1 (configuration not stated) | 1.1% (inactive) |
| Cc1cc(C)c2c(n1)sc1c(=O)n(-c3ccccc3)c(=O)[nH]c12 | 4.5% (inactive) |
| CCOC(=O)c1cc(-c2nnc(-c3cc(OC)c(OC)c(OC)c3)o2)c(C)nc1C | 119% (active) |
| CCOn1c(=O)c(=O)n(O)c2ccccc21 | 3.3% (inactive) |
| O=C(CSCc1c(Cl)cccc1Cl)NN1C(=O)c2ccccc2C1=O | 5.5% (inactive) |
| Cc1ccc(CNS(=O)(=O)c2ccc3c(c2)N(C)CCO3)cc1 | -9.1% (inactive) |
| NC(=O)c1cc(-c2cccnc2)nc2ccc(Br)cc12 | 0.3% (inactive) |
| CCOC(=O)Cc1csc(NC(=O)COc2ccc3c(C)cc(=O)oc3c2)n1 | 71.2% (active) |
| COc1ccc(N2CCN(C(=O)COc3ccc4c(C)cc(=O)oc4c3)CC2)cc1 | 19.4% (inactive) |
| CC(C)(C)OC(=O)C[C@H]1C/C=C\C[C@@H](CC(=O)N[C@H](CO)Cc2ccccc2)C(=O)NC[C@@H](c2ccccc2)OC1=O | 10.5% (inactive) |
| CCOC(=O)Cc1csc(SCC(=O)Nc2ccc(C)cc2F)n1 | -15.1% (inactive) |
| CCN(CC)CCn1c(/N=C/c2cc(Br)ccc2O)nc2ccccc21 | 32.2% (inactive) |
| COc1cccc(-c2cc(NC(C)=O)c3ncc(-c4cccc(C(C)=O)c4)n3c2)c1 | 24.1% (inactive) |
| O=C(CCc1ccc(O)cc1)NN=Cc1cc(Br)ccc1O | 41.5% (inactive) |
| O=C(N/N=C/c1cc([N+](=O)[O-])ccc1O)/C(=C\c1cccs1)NC(=O)c1ccccc1 | 54.9% (active) |
| CC1CCN(S(=O)(=O)c2nnc(NC(=O)COc3ccccc3F)s2)CC1 | -6.3% (inactive) |
| COc1cc(/C=N/NC(=O)c2ccccc2)ccc1OS(=O)(=O)c1ccccc1 | 81.8% (active) |
| Cn1c(SCC(=O)N/N=C/c2ccc(O)c(O)c2)nc2ccccc21 | 70.9% (active) |
| CC1(C)Cc2c(C#N)c(SCc3nc4ccccc4[nH]3)nc(N3CCOCC3)c2CO1 | 50.1% (active) |
| CCOC(=O)CNC(=O)CSc1ccc2nnc(-c3cccnc3)n2n1 | -2.8% (inactive) |
